From PubChem BioAssay
This is a sample that favours compounds with a hit; in the whole collection about 2.4% have one here.
POLH inh = blocks human DNA polymerase eta activity. recombinant Pol eta, fluorescent DNA replication assay. Q9Y253. hit rate 1.2% among 390,000. Potency, µM (highest dose often 114 µM), for the others: at the highest dose activity change, negative = inhibition, hits mostly inhibitors; note: % is set by controls: 0 for no effect and ±100 for the full control effect
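Pol eta at 10 nM preincubated with compounds 15 min at room temperature; reaction started with fluorescent substrate (50 nM final) and read kinetically at 0 and 10 min.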
TDP1 block = blocks human tyrosyl-DNA phosphodiesterase 1 | Q9NUW8 | recombinant TDP1, AlphaScreen DNA substrate cleavage | Potency, µM (titrated, usually from 130 µM), for inactives: top-dose activity change, negative = inhibition, most hits filed as inhibitors | hit rate 0.28% among 350,000 | AID 485290; note: % is set by controls: 0 for no effect and ±100 for the full control effect; nearly all actives have a fitted effect of over 40% in size
Target sequence (Q9NUW8 whole entry, looked up): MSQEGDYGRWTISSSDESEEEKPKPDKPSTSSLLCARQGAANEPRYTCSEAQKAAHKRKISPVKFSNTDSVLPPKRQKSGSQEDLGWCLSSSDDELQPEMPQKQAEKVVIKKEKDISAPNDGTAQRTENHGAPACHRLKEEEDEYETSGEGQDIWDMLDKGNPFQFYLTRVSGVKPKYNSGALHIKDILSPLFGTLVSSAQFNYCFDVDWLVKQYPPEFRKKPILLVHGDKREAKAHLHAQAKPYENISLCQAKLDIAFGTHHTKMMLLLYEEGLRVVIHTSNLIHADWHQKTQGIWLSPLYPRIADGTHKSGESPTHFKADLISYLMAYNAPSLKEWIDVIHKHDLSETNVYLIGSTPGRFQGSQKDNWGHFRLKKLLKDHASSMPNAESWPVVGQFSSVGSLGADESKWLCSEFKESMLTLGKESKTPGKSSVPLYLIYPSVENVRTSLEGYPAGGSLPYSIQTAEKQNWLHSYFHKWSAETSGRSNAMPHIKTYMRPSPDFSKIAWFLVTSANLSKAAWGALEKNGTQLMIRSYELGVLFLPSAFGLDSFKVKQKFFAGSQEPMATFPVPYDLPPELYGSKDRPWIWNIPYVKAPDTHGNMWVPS
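E. coli-derived human Tdp1, 1 nM final. Cpd preinc 15 min RT; substrate 15 nM final, 5 min RT; AS bead mix 10 ug/ml final, 10 min RT. Signal loss = tyrosine-FITC cleavage. No-enzyme wells = max signal.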
POLI inh = blocks human DNA polymerase iota activity; Q9UNA4; Pol iota fluorescent replication assay, 10 min; Potency, µM (highest dose often 115 µM), inactives show at the top dose activity, negative = inhibition, hits mostly inhibitors; hit rate 1% among 390,000; AID 588590
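Pol iota at 10 nM preincubated 15 min with compounds at room temperature; reaction started with fluorescent substrate, 50 nM final. Fluorescence read kinetically at 0 and 10 min; buffer-only wells as negative control.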
Pol beta inh = inhibitors of human DNA polymerase beta; Pol beta primer extension/strand displacement, fluorescence kinetic; hit rate 1.3% among 340,000; P06746; Potency, µM (top dose mostly 114 µM), for the others: at the top dose activity change, negative = inhibition, most hits filed as inhibitors; note: % is set by controls: 0 for no effect and ±100 for the full control effect
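Values derive from four-parameter Hill fits of normalized kinetic data: reads at 0 and 10 min following addition of 50 nM substrate to 10 nM Pol beta preincubated 15 min with compound.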
POLK inh = inhibitors of human DNA polymerase kappa | Q9UBT6 | purified Pol kappa, fluorescent DNA synthesis assay, 10 min | Potency, µM (doses to about 107 µM), inactives show at the highest dose activity, negative = inhibition, hits mostly inhibitors | hit rate 0.53% among 400,000 | AID 588579; note: % is set by controls: 0 for no effect and ±100 for the full control effect
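Readout: fluorescence, taken kinetically at 0 and 10 min. Conditions: 10 nM Pol kappa, 15 min RT compound preincubation, 50 nM substrate final. Controls: enzyme-free buffer wells.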
The depositor's hits bear a star; ? = inconclusive; . = no result shown; [ ] = another dose, or the depositor's remark. Calls come from the whole dose curve; as a rule, active = well fitted curve in the direction sought with a large enough effect; inconclusive = small, poorly fitted or top-dose-only effect, or another doubt; inactive = no such curve, though single readings can be large; an effect the other way counts as inactive or inconclusive. Potency is the fitted concentration of half-maximal effect.

SMILES	POLH inh	TDP1 block	POLI inh	Pol beta inh	POLK inh
COC(=O)C1=C[C@@H](C(=O)OC)[C@H]2C3=C(C(=O)[C@@]2(C)NC(=O)c2ccccc2)[C@H](C)C(C(=O)OC)=C(C(=O)OC)[C@@H]3C1	.	5%	-7%	.	-9%
COc1cc(/C=C2/C(=O)N(c3ccc(C(=O)O)cc3)N=C2C)cc(OC)c1O	?	.	1.6µM*	13%	-21%
Cc1ccc(C2Nc3ccc4ccccc4c3C3=C2C(=O)CC(C)(C)C3)o1 (centres undefined)	-12%	-8%	25%	-15%	-11%
Nc1ccc(OC(=O)Nc2ccc(O)cc2)cc1	-13%	6%	20µM*	32%	-8%
CCCc1cc2c(-c3ccccc3)cc(=O)oc2cc1OCc1ccc(C(=O)O)o1	79µM*	-3%	-11%	?	-12%
C[C@@H]1OC(OC2CC[C@@]3(C)C(CC[C@@]4(C)C3CC=C3C5CC(C)(C)CC[C@]5(C(=O)OC5OCC(O)[C@@H](O)[C@@H]5OC5O[C@@H](C)[C@H](O[C@H]6OC(CO)C(O)C(O)C6O)C(O)C5O)C(O)C[C@@]34C)C2(C)C)C(O)C(O)[C@H]1OC1OCC(O)C(O)[C@H]1O (some centres undefined)	.	.	.	.	25µM*
CCOc1ccccc1NC(=O)CN1C(=O)COc2ccc(S(=O)(=O)N3CCCCC3)cc21	-12%	8%	23%	9%	-4%
COc1ccc2[nH]c(=O)c(CN(CCO)S(=O)(=O)c3ccc(C)cc3)cc2c1	-20%	5%	21%	-5%	-21%
O=C1c2ccccc2C(=O)N1c1cnc2ccccc2c1	.	1%	.	.	.
O=C(/C=C/c1ccco1)N(Cc1ccccc1F)C1CCS(=O)(=O)C1 (centres undefined)	?	3%	50µM*	?	-22%
CC1=CC(=O)c2c(O)ccc(O)c2C1=O	.	-3%	.	1.8µM*	.
O=C(O)c1ccc(OC2CSC2)cc1	20µM*	.	?	6%	-2%
Cc1ccc(-c2csc3ncn(CC#N)c(=O)c23)cc1	?	2%	17%	?	-10%[60.1 µM]
CC(=O)Nc1cc(NC(C)=O)cc(C(=O)OCC(=O)N(c2ccccc2)C2CCS(=O)(=O)C2)c1 (centres undefined)	?	45µM*	?	.	-18%
CN1C(C(=O)Nc2ccccn2)=C(O)c2sc(Cl)cc2S1(=O)=O	0%	.	79µM*	?	-10%
CCc1ccc(OC(=O)/C=C/c2ccco2)cc1	-6%	.	?	35µM*	?
CCOC(=O)c1[nH]c(C)c(C(=O)Nc2ccccc2F)c1C	25µM*	5%	-18%	-24%	-5%
Cc1cc(C(=O)COC(=O)c2cc(Cl)ccc2N)c(C)n1Cc1ccco1	-16%	-3%	?	40µM*	-41%
Cc1cc(O)c(C(C)C)cc1N=Cc1ccccc1O	-7%	7%	20µM*	24%	-12%
COc1ccc(OC)c(CNC(=O)c2cc3c(-c4ccc(OC)c(OC)c4)nn(C)c3s2)c1	-18%	5%	15%	-17%	-11%
O=C(CSc1nc(-c2cccs2)nc2cc(=O)[nH]n12)Nc1ccccc1	?	-5%	89µM*	-21%	?
Cc1cccc(N2CCN(S(=O)(=O)c3ccc4c(c3)CCN4C(=O)CCC(=O)O)CC2)c1C	-18%	-2%	40%	0%	3%
COc1ccc(C=C2C(=O)OC(C)(C)OC2=O)cc1OC	3%	-6%	24%	28%	15%
Cc1nnc(N/N=C/c2ccccc2F)n1N	-21%	.	?	26%	-4%[60.1 µM]
CN(C)/C=C1\C(=O)ON=C1c1ccccc1	-2%	1%	35%	15%	-15%
SMILES	POLH inh	TDP1 block	POLI inh	Pol beta inh	POLK inh
COc1ccccc1NC(=O)N1c2ccccc2Sc2ccccc21	-29%	.	-1%	6%	-21%
O=C(NCCc1ccccc1)/C(=C/c1ccco1)c1ccccc1	?	4%	-19%	35µM*	-3%
CCOc1cc(C(=O)NCCc2sc(-c3ccc(F)cc3)nc2C)cc(OCC)c1OCC	-2%	5%	4%	24%	-8%[60.1 µM]
O=C(OC1CCCCC1)c1ccc2c(c1)C1C=CCC1C(C(=O)O)N2 (centres undefined)	.	-5%	.	2.2µM*	.
O=C1Nc2ccc(C(=O)O)c(O)c2C1=O	?	.	?	.	-15%
CCC(=O)Nc1nnc(Sc2ccc(N(C)C)cc2)s1	-4%	45µM*	?	50µM*	-9%
Cn1c(=O)c2sccc2n2c(CCCC(=O)NC3CCCCC3)nnc12	-12%	-5%	-1%	15%	-14%
Oc1c(C=Nc2ccc(Cl)cn2)sc2ccccc12	-22%	2%	-3%	-27%	-3%
O=S1(=O)N=C(Oc2ccc(Cl)cc2)c2ccccc21	.	-2%	.	.	.
C=Cc1cc2c(s1)c1cnn(Cc3ccccc3F)c(=O)c1n2C	.	-2%	.	.	.
O=C(O)CCn1cnc2onc(-c3ccccc3Cl)c2c1=O	-4%	1%	6%	22µM*	-15%
C#CCOCCOCCOCCNc1nc(N2CCN(C(=O)[C@H]([C@@H](C)CC)n3cc([C@@H](N)CC(C)C)nn3)CC2)nc(N2CCN(C(=O)[C@H](Cc3cc4ccccc4[nH]3)n3cc([C@@H](N)Cc4ccc(O)cc4)nn3)CC2)n1	-15%	8%	?	-29%	-8%
CCCCCC(=O)Cc1cc(O)cc2c1C(=O)Oc1cc(O)c(C(=O)O)c(CCCCC)c1O2	18µM*	.	71µM*	45µM*	79µM*
CCOc1cc(NC(=O)c2ccco2)c(OCC)cc1NC(=O)CCc1ccc(OC)cc1	.	-4%	.	22%	.
O=[N+]([O-])c1cc([N+](=O)[O-])c(Oc2cccc3c2CCCC3)cc1NN1CCCCC1	-12%	.	-18%	.	-9%
CN(C)CCNc1ccc2nnn3c4ccc(O)cc4c(=O)c1c23	?	.	?	.	-42%
N#CC1=C2SCN(C3CCCCC3)CN2C(=O)CC1c1ccc(F)cc1 (centres undefined)	-19%	5%	25µM*	-16%	-16%
O=C(CCNC(=O)c1ccc(Br)cc1)NCc1ccco1	-12%	-21%	-18%	.	1%
O=C1c2ccccc2C(=O)N1c1cccc2cnccc12	.	1%	.	.	.
O=C1NNC(c2ccccc2)=N/C1=C\c1ccccc1Cl	-32%	10%	?	-3%	1%
NC(=O)CN1C(=O)NC(c2ccccc2)(c2ccccc2)C1=O	1%	45µM*	-22%	-28%	-2%
C#CCOCCOCCOCCNc1nc(N2CCN(C(=O)CCCCCCCCCCNC(=O)[C@@H](CCSC)n3cc(CCO)nn3)CC2)nc(N2CCN(C(=O)CCCCCCCCCCNC(=O)[C@H](CCCN=C(N)N)n3cc(C[C@@H](C)CC)nn3)CC2)n1	79µM*	15%	?	.	-19%
CCCCCCC[n+]1c(/C=C/c2ccc(N(C)C)cc2)sc2ccccc21	.	.	79µM*	.	40µM*
COc1cc(/C=C/C(=O)OCC(=O)NCc2ccco2)ccc1OC(F)F	-15%	4%	22%	17%	-7%
O=C(COC(=O)c1cccc(S(=O)(=O)N2CCc3ccccc3C2)c1)NCc1ccco1	-10%	-7%	-15%	18µM*	-23%
